“And” between values parts separate entries of the source, which are not always exact repeats. Equal entries are not always repeated. Records with an inconclusive call do not appear. The source made the active and inactive calls. How the source made its calls, unless noted: active means hit-call score of the fitted dose curve at least 0.9, where 1 is the maximum; inactive means score below 0.9.
What was measured:
[1] = biological target: Transcriptional activator Myb (Homo sapiens) (UniProt P10242); assay: ATG_Myb_CIS: Attagene CIS-FACTORIAL HepG2 Assay for human Myeloblastosis (Myb) Proto-Oncogene Transcription Factor (AID 2282986); details: HepG2 Attagene CIS-FACTORIAL Myb reporter transcription; actives raise or lower the signal
Sequence of Transcriptional activator Myb (Homo sapiens) (P10242 whole entry, looked up): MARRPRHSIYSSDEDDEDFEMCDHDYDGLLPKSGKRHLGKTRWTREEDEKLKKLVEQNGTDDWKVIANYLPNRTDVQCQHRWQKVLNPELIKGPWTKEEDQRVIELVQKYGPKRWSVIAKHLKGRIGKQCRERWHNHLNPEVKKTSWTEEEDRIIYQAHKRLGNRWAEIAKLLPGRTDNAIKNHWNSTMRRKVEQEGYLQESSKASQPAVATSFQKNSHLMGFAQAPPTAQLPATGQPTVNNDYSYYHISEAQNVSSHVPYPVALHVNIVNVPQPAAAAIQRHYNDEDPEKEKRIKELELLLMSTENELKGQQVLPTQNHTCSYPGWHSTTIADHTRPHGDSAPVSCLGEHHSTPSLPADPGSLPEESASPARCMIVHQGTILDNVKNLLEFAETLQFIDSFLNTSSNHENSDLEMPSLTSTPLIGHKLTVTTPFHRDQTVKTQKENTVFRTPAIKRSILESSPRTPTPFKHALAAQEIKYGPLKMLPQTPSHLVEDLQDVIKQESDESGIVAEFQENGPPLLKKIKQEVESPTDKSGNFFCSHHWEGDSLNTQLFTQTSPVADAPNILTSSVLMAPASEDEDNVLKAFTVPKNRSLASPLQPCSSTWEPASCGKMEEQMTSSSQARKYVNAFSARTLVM
Outline: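 Multiplexed cis-reporter system in HepG2: transient transfection, 24 h treatment, mRNA readout by RT-PCR and capillary electrophoresis. Both increases and decreases are scored versus DMSO negative control.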

[2] = biological target: Nuclear respiratory factor 1 (Homo sapiens) (UniProt Q16656); assay: ATG_NRF1_CIS: Attagene CIS-FACTORIAL HepG2 Assay for human Nuclear Respiratory Factor 1 (NRF1) Orphan Gene (AID 2282987); details: HepG2 NRF1 cis-element reporter, Attagene multiplex; actives raise or lower the signal
Sequence of Nuclear respiratory factor 1 (Homo sapiens) (Q16656 whole entry, looked up): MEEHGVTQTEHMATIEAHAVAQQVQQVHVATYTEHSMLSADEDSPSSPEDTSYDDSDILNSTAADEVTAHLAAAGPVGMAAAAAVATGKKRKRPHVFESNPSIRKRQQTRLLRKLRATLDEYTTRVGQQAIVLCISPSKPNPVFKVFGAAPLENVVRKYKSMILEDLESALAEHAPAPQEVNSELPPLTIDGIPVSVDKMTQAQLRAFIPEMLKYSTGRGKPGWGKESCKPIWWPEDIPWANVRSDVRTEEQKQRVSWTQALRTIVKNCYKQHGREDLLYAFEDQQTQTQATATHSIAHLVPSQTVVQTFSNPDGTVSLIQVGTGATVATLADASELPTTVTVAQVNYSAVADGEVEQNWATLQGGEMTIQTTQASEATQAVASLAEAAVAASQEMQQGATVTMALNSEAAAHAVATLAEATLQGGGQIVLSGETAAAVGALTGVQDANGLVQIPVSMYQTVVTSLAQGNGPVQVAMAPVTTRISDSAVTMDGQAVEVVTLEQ
Outline: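 Endogenous factor activity was captured via cis-element-driven reporter transcripts in HepG2 cells. Following 24 h chemical treatment, transcripts were quantified by RT-PCR and capillary electrophoresis.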

[3] = ATG_NFI_CIS: Attagene CIS-FACTORIAL HepG2 Assay for human Nuclear Factor I (NFI) (AID 2282989); details: HepG2 cis-regulatory reporter, NFI response element transcription; actives raise or lower the signal
Outline: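 HepG2 cells transiently transfected with cis-element-driven multiplexed reporter transcription units, dosed for 24 h. Reporter mRNA quantified by RT-PCR, fluorescent labelling, HpaI digestion and capillary electrophoresis; bidirectional fit versus DMSO baseline.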

[4] = ATG_NRF2_ARE_CIS: Attagene CIS-FACTORIAL HepG2 Assay for human Nuclear Factor Erythroid 2 Related Factor 2 (NFR2) response to Antioxidant Response Elements (ARE) (AID 2282992); details: HepG2 Attagene ARE/NRF2 reporter, transcription factor activity; actives raise or lower the signal;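 on AC50: reporter mRNA level measured by RT-PCR and capillary electrophoresis fluorescence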
Outline: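 Fluorescence intensity of reporter-specific cDNA fragments, separated by capillary electrophoresis, reflects mRNA induction in transfected HepG2 cells at 24 h. Activity is fitted bidirectionally, DMSO serving as baseline.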

[5] = ATG_Oct_MLP_CIS: Attagene CIS-FACTORIAL HepG2 Assay for human Octamer-Binding Transcription Factor (Oct) (AID 2282993); details: HepG2 Attagene cis-factorial Oct reporter, mRNA; actives raise or lower the signal
Outline: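 HepG2 cells transiently transfected with cis-promoter-driven multiplexed reporter transcription units, dosed for 24 h. Reporter mRNA quantified by RT-PCR, fluorescent labelling, HpaI digestion and capillary electrophoresis; bidirectional fits versus DMSO baseline.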

[6] = biological target: Cellular tumor antigen p53 (Homo sapiens) (UniProt P04637); assay: ATG_p53_CIS: Attagene CIS-FACTORIAL HepG2 Assay for human p53 Transcription Factor (AID 2282994); details: HepG2 p53 cis-element reporter, Attagene mRNA; actives raise or lower the signal
Sequence of Cellular tumor antigen p53 (Homo sapiens) (P04637 whole entry, looked up): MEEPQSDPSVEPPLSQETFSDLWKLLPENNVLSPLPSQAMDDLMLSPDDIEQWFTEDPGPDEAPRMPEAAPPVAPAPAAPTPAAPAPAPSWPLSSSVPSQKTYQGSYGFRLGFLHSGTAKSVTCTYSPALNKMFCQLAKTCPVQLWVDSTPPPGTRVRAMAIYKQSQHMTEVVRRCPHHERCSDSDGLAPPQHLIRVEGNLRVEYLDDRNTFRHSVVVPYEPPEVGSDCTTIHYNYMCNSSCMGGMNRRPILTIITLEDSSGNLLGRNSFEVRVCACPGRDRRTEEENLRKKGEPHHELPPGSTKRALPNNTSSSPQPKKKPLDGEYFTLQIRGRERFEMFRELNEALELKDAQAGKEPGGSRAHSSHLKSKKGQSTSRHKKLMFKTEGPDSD
Outline: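 Transiently transfected HepG2 (multiple cis reporter transcription units); exposure 24 h; reporter RNA via RT-PCR, 6-FAM extension, 2 h HpaI digest at 37 C, CE detection; DMSO baseline.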

[7] = ATG_M_06_TRANS: Attagene TRANS-FACTORIAL HepG2 Assay for M06 Transcription Factor (Internal Marker) (AID 2282983; active means hit-call score of the fitted dose curve at least 0.9, where 1 is the maximum); details: HepG2 Attagene TRANS M06 internal marker reporter
Outline: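 mRNA levels of a reporter transcript, quantified as FAM fluorescence on capillary electrophoresis, served as readout. HepG2 cells expressing exogenous GAL4-chimera reporter constructs were exposed for 24 h. Gain of signal over DMSO was evaluated.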

[8] = biological target: human Peroxisome Proliferator-activated Receptor alpha (PPARa), PPARA (gene 5465) (UniProt Q07869); assay: ATG_PPARa_TRANS: Attagene TRANS-FACTORIAL HepG2 Assay for human Peroxisome Proliferator-activated Receptor alpha (PPARa) (AID 2283001; active means hit-call score of the fitted dose curve at least 0.9, where 1 is the maximum;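 on AC50: potency for gain of reporter signal over DMSO so agonist or activator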)
Sequence of human Peroxisome Proliferator-activated Receptor alpha (PPARa), PPARA (gene 5465) (Q07869 whole entry, looked up): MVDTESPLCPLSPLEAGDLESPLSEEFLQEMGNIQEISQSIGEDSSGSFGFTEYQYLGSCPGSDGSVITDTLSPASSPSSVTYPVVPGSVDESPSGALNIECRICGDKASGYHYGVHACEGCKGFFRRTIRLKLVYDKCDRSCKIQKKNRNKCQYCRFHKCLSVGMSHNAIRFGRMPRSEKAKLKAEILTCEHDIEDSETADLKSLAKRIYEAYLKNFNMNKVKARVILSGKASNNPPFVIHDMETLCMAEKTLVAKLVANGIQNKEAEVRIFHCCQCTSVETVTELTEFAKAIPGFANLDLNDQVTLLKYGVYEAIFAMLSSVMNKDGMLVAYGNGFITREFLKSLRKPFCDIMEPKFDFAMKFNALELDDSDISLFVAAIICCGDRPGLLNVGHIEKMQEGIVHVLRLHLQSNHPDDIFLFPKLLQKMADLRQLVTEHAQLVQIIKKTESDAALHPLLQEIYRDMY
Outline: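 Cells (HepG2) are transfected with multiple reporter transcription units, exposed to chemical for 24 h, then total RNA is reverse-transcribed and amplified. Labelled products are quantified by capillary electrophoresis; induction is referenced to DMSO.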

[9] = biological target: human Peroxisome Proliferator-activated Receptor delta (PPARd), PPARD (gene 5467) (UniProt Q03181); assay: ATG_PPARd_TRANS: Attagene TRANS-FACTORIAL HepG2 Assay for human Peroxisome Proliferator-activated Receptor delta (PPARd) (AID 2283002; active means hit-call score of the fitted dose curve at least 0.9, where 1 is the maximum)
Sequence of human Peroxisome Proliferator-activated Receptor delta (PPARd), PPARD (gene 5467) (Q03181 whole entry, looked up, the tested form may be a part): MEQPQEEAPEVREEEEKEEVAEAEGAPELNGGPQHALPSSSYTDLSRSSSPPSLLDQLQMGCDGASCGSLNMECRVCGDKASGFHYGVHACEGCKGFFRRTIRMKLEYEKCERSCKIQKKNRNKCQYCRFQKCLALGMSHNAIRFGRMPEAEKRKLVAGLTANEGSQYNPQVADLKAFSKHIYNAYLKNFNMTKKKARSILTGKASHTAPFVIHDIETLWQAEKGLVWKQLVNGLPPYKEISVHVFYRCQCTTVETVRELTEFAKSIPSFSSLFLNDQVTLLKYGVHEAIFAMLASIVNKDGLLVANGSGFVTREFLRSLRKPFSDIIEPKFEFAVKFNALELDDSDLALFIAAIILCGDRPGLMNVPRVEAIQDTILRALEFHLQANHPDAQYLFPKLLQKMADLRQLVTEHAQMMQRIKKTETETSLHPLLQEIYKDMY
Outline: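 Measured quantity: GAL4-UAS reporter transcript induction in HepG2 after 24 h chemical dosing, with NR-Gal4 chimeras supplied by transient transfection. Detection by RT-PCR and capillary electrophoresis; upward fit against DMSO.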

[10] = biological target: Nuclear receptor subfamily 4 group A member 2 (Homo sapiens) (UniProt P43354); assay: ATG_NURR1_TRANS: Attagene TRANS-FACTORIAL HepG2 Assay for human Nuclear Receptor Related Protein 1 (NURR1) (AID 2282985; active means hit-call score of the fitted dose curve at least 0.9, where 1 is the maximum); details: HepG2 Attagene TRANS reporter, mRNA readout
Sequence of Nuclear receptor subfamily 4 group A member 2 (Homo sapiens) (P43354 whole entry, looked up, the tested form may be a part): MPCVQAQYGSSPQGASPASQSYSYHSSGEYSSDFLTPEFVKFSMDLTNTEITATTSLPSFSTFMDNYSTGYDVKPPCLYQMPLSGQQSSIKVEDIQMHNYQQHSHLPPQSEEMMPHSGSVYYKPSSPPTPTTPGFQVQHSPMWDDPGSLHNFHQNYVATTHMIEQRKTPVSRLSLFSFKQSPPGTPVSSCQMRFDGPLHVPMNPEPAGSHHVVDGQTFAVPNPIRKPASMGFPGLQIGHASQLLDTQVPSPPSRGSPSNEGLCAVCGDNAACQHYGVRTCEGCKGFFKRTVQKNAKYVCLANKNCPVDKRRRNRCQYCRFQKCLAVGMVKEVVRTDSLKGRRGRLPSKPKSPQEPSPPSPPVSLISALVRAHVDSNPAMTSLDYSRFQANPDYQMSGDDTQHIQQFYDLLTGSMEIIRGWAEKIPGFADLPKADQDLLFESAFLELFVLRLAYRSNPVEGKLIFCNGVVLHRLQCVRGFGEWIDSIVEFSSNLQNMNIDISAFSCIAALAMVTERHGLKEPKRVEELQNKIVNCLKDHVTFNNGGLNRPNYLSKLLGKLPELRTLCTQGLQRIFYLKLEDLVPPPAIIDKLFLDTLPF
Outline: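 Chimeric NR-Gal4 fusion activity measured in HepG2 after 24 h treatment. Reporter transcripts detected by RT-PCR and capillary electrophoresis fluorescence; positive-direction curve fitting against DMSO.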

[11] = biological target: Myc proto-oncogene protein (Homo sapiens) (UniProt P01106); assay: ATG_Myc_CIS: Attagene CIS-FACTORIAL HepG2 Assay for human Myelocytomatosis (Myc) Proto-Oncogene Transcription Factor (AID 2282990); details: HepG2, Attagene cis-reporter transcription factor activity; actives raise or lower the signal
Sequence of Myc proto-oncogene protein (Homo sapiens) (P01106 whole entry, looked up): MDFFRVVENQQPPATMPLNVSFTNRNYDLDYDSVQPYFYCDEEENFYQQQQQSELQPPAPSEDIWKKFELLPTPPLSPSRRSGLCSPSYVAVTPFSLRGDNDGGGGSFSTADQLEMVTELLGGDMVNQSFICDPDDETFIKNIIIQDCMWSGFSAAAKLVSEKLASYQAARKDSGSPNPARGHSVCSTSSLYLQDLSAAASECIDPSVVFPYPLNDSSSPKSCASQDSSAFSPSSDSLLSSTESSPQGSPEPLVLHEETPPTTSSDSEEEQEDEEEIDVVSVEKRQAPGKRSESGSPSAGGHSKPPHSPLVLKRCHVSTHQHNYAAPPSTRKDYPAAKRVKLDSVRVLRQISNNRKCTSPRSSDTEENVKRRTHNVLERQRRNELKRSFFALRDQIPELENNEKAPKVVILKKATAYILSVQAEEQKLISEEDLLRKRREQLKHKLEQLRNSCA
Outline: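 DMSO-normalised, bidirectionally fitted reporter mRNA signal. HepG2 cells transfected with cis reporter constructs, treated 24 h; transcripts detected by RT-PCR, 6-FAM primer extension and CE.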

[12] = ATG_M_32_TRANS: Attagene TRANS-FACTORIAL HepG2 Assay for M32 Transcription Factor (Internal Marker) (AID 2282984; active means hit-call score of the fitted dose curve at least 0.9, where 1 is the maximum;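 further: transcript level of a background control reporter unit measured by RT-PCR and capillary electrophoresis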); details: HepG2 Attagene TRANS M32 internal marker reporter
Outline: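 After 24 h dosing of transfected HepG2 cells, total RNA was reverse-transcribed, reporter sequences PCR-amplified, 6-FAM labelled by primer extension and HpaI-digested before capillary electrophoresis. Signal increase over DMSO was fitted.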

[13] = ATG_NF_kB_CIS: Attagene CIS-FACTORIAL HepG2 Assay for human Nuclear Factor Kappa B (NF-kB) (AID 2282991); details: HepG2 Attagene cis-factorial NF-kB reporter mRNA; actives raise or lower the signal
Outline: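 After 24 h compound incubation, transfected HepG2 cells yield total RNA; reporter cDNA is PCR-amplified, end-labelled with 6-FAM, HpaI-digested and analysed on a genetic analyser. Endogenous factor activity, DMSO-referenced bidirectional fit.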

[14] = BSK_3C_TissueFactor: BioMAP Diversity Plus: 3C Assay for Tissue Factor Biomarker Activity (AID 2282997); details: BioMAP 3C HUVEC, tissue factor biomarker readout; actives raise or lower the signal
Outline: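 Tissue Factor measured by ELISA, 24 h after treatment of primary HUVEC in the BioMAP 3C setting.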

[15] = BSK_3C_uPAR: BioMAP Diversity Plus: 3C Assay for Urokinase-type plasminogen activator receptor (uPAR) Biomarker Activity (AID 2282998); details: BioMAP 3C HUVEC, uPAR biomarker ELISA; actives raise or lower the signal
Outline: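 Human umbilical vein endothelial primary cells were exposed to test chemical for 24 h. Cell-surface uPAR was then quantified by ELISA, and responses were fitted bidirectionally against DMSO as negative control and baseline.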

[16] = BSK_4H_Eotaxin3: BioMAP Diversity Plus: 4H Assay for Eotaxin 3 Biomarker Activity (AID 2283000); details: primary human endothelial cells (HUVEC); actives raise or lower the signal
Outline: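 Eotaxin-3 (CCL26) levels were measured by ELISA in HUVEC primary cultures 24 h post-dosing. Gain or loss of signal was fitted in both directions, with DMSO serving as baseline and negative control.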

[17] = read-out: Intercellular Adhesion Molecule 1 (ICAM1), ICAM1 (gene 3383); assay: BSK_3C_ICAM1: BioMAP Diversity Plus: 3C Assay for Intercellular Adhesion Molecule 1 (ICAM1) Biomarker Activity (AID 2283003); details: primary human endothelial cells (HUVEC); actives raise or lower the signal
Outline: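 Chemicals are dosed onto primary human umbilical vein endothelium (3C system). After 24 h, ICAM-1 is measured by ELISA, and responses are fitted bidirectionally relative to DMSO.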

[18] = BSK_3C_VCAM1: BioMAP Diversity Plus: 3C Assay for Vascular cell adhesion molecule 1 (VCAM1) Biomarker Activity (AID 2282999); details: BioMAP 3C HUVEC, VCAM1 ELISA, cytokine-stimulated; actives raise or lower the signal
Outline: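 Vascular primary endothelium (human umbilical vein) was exposed to chemicals and assayed 24 h later. VCAM-1 levels came from ELISA, with DMSO serving as baseline for bidirectional fitting.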

[19] = biological target: human Retinoic Acid Receptor beta (RARb), RARB (gene 5915) (UniProt P10826); assay: ATG_RARb_TRANS: Attagene TRANS-FACTORIAL HepG2 Assay for human Retinoic Acid Receptor beta (AID 2283004; active means hit-call score of the fitted dose curve at least 0.9, where 1 is the maximum)
Sequence of human Retinoic Acid Receptor beta (RARb), RARB (gene 5915) (P10826 whole entry, looked up, the tested form may be a part): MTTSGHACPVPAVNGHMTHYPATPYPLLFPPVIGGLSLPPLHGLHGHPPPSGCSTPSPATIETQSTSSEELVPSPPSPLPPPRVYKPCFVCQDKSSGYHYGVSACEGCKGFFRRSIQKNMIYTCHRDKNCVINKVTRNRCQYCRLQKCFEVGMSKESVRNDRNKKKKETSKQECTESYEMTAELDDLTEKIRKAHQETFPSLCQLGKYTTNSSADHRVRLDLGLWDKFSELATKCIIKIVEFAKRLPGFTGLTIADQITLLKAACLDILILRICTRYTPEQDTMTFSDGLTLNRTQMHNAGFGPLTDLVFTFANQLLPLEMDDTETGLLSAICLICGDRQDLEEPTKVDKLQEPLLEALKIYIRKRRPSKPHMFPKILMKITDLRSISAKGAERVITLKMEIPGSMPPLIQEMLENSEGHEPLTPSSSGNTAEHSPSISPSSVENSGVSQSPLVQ
Outline: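 HepG2 cells were transiently transfected with GAL4-UAS reporter units that report activity of exogenous chimeric NR-Gal4 proteins, then exposed to compound for 24 h. Reporter mRNA was quantified by RT-PCR with capillary electrophoresis fluorescence, as gain of signal over DMSO.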

Measured: AC50

O=C(CBr)c1ccc(O)cc1
inactive: [1] | [2] | [3] | [5] | [6]
active: [4] 41.5 µM

C#CCO
inactive: [7] | [1] | [3] | [4] | [5] | [6] | [8] | [9]

CCCCCCCCCCCCOS(=O)(=O)O
inactive: [10] | [1] | [2] | [3] | [11] | [5]
active: [8] 3.86 µM and 12.1 µM

C=CCN=C=S
inactive: [12] | [1] | [2] | [3] | [11] | [13] | [4] | [5] | [6] | [8] | [9]

Cc1ccccc1OP(=O)(Oc1ccccc1)Oc1ccccc1
active: [10] 25.2 µM | [4] 12.3 µM | [14] 20 µM | [15] 35.3 µM | [16] 28.7 µM
inactive: [1] | [2] | [3] | [11] | [13] | [5] | [6] | [8] | [17]

C[C@]12CC[C@@H](O)C[C@@H]1CC[C@@H]1[C@@H]2CC[C@]2(C)C(=O)CC[C@@H]12
inactive: [1] | [2] | [3] | [13] | [4] | [5] | [6] | [14] | [15] | [18] | [16] | [8] | [17] | [19]

Cc1cccc(OP(=O)(Oc2cccc(C)c2)Oc2cccc(C)c2)c1
active: [4] 21.9 µM
inactive: [12] | [10] | [1] | [2] | [3] | [11] | [13] | [5] | [6] | [14] | [15] | [16] | [17]

— PubChem BioAssay (EPA / NIEHS)
